In PubChem BioAssay (NCATS):
Results filed as inconclusive are left out. Activity calls are given as the source filed them. Unless noted, the call rests on the fitted dose curve.

Assays:
[1] = Primary qHTS for inhibitors of SARS-S pseudo-typed particle cell entry (AID 1479145); details: outcome: dose series up to 57.1 µM unless noted; further: nearly all actives have a fitted effect of over 45% in size; on activity change, negative = inhibition: on the % scale 0 is the no-effect control and ±100 the full control effect
[2] = Primary qHTS for Huh7 cytotoxicity: counterscreen for inhibitors of MERS-S pseudotyped particle cell entry (AID 1479147); details: outcome: dose series up to 57.1 µM unless noted; on activity change, negative = cytotoxicity: on the % scale 0 is the no-effect control and ±100 the full control effect
[3] = Primary qHTS for inhibitors of MERS-S pseudo-typed particle cell entry (AID 1479149); details: outcome: dose series up to 57.1 µM unless noted; further: nearly all actives have a fitted effect of over 60% in size
[4] = Primary qHTS for Vero E6 cytotoxicity: counterscreen for inhibitors of SARS-S pseudo-typed particle cell entry (AID 1479150); details: outcome: dose series up to 57.1 µM unless noted; on activity change, negative = cytotoxicity: on the % scale 0 is the no-effect control and ±100 the full control effect
[5] = Cytotoxicity counterscreen for inhibitors of SARS-CoV-2 cell entry (AID 1645845); details: outcome: dose series up to 57.1 µM unless noted; further: nearly all actives have a fitted effect of over 50% in size; on activity change, negative = cytotoxicity: on the % scale 0 is the no-effect control and ±100 the full control effect
Procedure, shortened: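 HEK293-ACE2 cells (Expi293F stably expressing human ACE2) seeded overnight, then compound for 1 h plus 48 h at 37C. Viability as ATP content by luminescence; normalized to wells with cells and media-only wells.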

[6] = Primary qHTS to identify inhibitors of SARS-CoV-2 cell entry (AID 1645846); details: SARS-CoV-2 pseudovirus cell entry assay, luminescence; activity change, negative = inhibition: at 57.1 µM (top of the series) unless noted; further: nearly all actives have a fitted effect of over 45% in size
Procedure, shortened: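 Data are normalized to wells receiving SARS-CoV-2-S pseudoparticles and those given bald particles. Entry signal was luciferase luminescence in stable hACE2 Expi293F cells, 48 hr post-infection, after 1 hr compound pretreatment.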

[7] = biological target: Glutathione peroxidase 1 (Homo sapiens) (UniProt P07203); assay: Primary qHTS Assay for Inhibitors of Recombinant Selenoprotein Glutathione Peroxidase 1 (GPX1) (AID 1845191; active means well fitted curve in the direction sought with a large enough effect; an effect the other way counts as inactive or inconclusive; further: nearly all actives have a fitted effect of over 65% in size)
Procedure, shortened: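 GR-coupled assay: compounds preincubated 30 min at room temperature with GPX1, then reaction started with CHP; final 10 nM GPX1, 1 mM GSH, 0.5 mM CHP, 0.5 mM NADPH, 100 nM GR, 0.01% BSA, pH 7.5 Tris buffer. NADPH fluorescence (340/450 nm) read at 0 and 15 min.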

[8] = biological target: Phospholipid hydroperoxide glutathione peroxidase GPX4 (Homo sapiens) (UniProt P36969); assay: Primary qHTS Assay for Inhibitors of Recombinant Selenoprotein Glutathione Peroxidase 4 (GPX4) (AID 1845192; active means well fitted curve in the direction sought with a large enough effect; an effect the other way counts as inactive or inconclusive; further: nearly all actives have a fitted effect of over 65% in size)
Procedure, shortened: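 GR-coupled assay: recombinant GPX4 preincubated 30 min with compound at room temperature; final 200 nM GPX4, 1 mM GSH, 0.5 mM cumene hydroperoxide, 0.5 mM NADPH, 100 nM GR, 0.01% BSA, pH 7.5 Tris. NADPH fluorescence (340/450 nm) read at 0 and 15 min.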

[9] = qHTS profiling of the MIPE4 collection as inhibitors of Plasmodium falciparum (3D7) proliferation (AID 743344; call rule not given here;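 further: scaled between DMSO vehicle wells and 0.29 µM artemisinin as full inhibition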); details: P. falciparum 3D7 in erythrocytes, SYBR Green DNA fluorescence, 72 h; at 28.5 µM (top of the series)
Procedure, shortened: (§1)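 Erythrocytes infected with P. falciparum (0.3% parasitemia, 2.5% hematocrit) incubated with compounds 72 h at 37 C, 5% CO2. Lysis with saponin/Triton buffer containing SYBR Green I, overnight at room temperature in the dark; DNA fluorescence (485/535 nm) normalised to 0.29 uM artemisinin and DMSO.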

[10] = qHTS profiling of the MIPE4 collection as inhibitors of Plasmodium falciparum (DD2) proliferation (AID 743345; call rule not given here); details: P. falciparum Dd2 in erythrocytes, SYBR Green DNA, 72 h; at 28.5 µM (top of the series)
Procedure, shortened: as §1

[11] = qHTS profiling of the MIPE4 collection as inhibitors of Plasmodium falciparum (DD2) proliferation (Rep 2) (AID 743346; call rule not given here); details: P. falciparum Dd2 in erythrocytes, SYBR Green DNA, 72 h; at 28.5 µM (top of the series)
Procedure, shortened: as §1

[12] = biological target: Peroxisome proliferator-activated receptor delta (Homo sapiens) (UniProt Q03181); assay: qHTS assay for small molecule agonists of peroxisome proliferator-activated receptor delta signaling (AID 588534);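 further: 0% = DMSO basal wells and 100% = positive control agonist at 10 µM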
Procedure, shortened: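 Cell-based beta-lactamase reporter assay run in agonist mode: cells seeded and incubated 5 hrs at 37 C, compounds added and incubated 18 hrs at 37 C. CCF4 dye fluorescence read after 2 hrs at RT; EC50 and efficacy from Hill fits.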

[13] = qHTS profiling for inhibitors of Plasmodium falciparum (3D7) proliferation (AID 743322; call rule not given here;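 further: infected erythrocytes exposed to compound for 72 h before lysis; 100% = DMSO vehicle wells and 0% = 0.29 µM artemisinin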); details: P. falciparum 3D7 proliferation; at 28.7 µM (top of the series)
Procedure, shortened: as §1

[14] = qHTS profiling for inhibitors of Plasmodium falciparum (DD2) proliferation (AID 743323; call rule not given here); details: lower = more inhibition; at 28.7 µM (top of the series)
Procedure, shortened: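 Parasite DNA quantified by SYBR Green fluorescence (ex 485, em 535 nm) after saponin/Triton lysis and overnight dark incubation. Cultures: 0.3% parasitemia, 2.5% hematocrit, 72 h, 37 C; data scaled between DMSO and 0.29 uM artemisinin.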

[15] = qHTS profiling for inhibitors of Plasmodium falciparum (HB3) proliferation (AID 743324; active means well fitted curve in the direction sought with a large enough effect; an effect the other way counts as inactive or inconclusive;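 further: 100% = DMSO vehicle wells and 0% = artemisinin-treated control wells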); details: Plasmodium falciparum HB3 blood-stage proliferation; at 28.7 µM (top of the series)
Procedure, shortened: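 P. falciparum HB3 grown in erythrocytes (0.3% parasitemia, 2.5% hematocrit final) with compound for 72 h at 37 C, 5% CO2. Parasite DNA detected by SYBR Green after saponin/triton lysis overnight; normalized to 0.29 uM artemisinin and DMSO.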

Sequence of Glutathione peroxidase 1 (Homo sapiens) (P07203 whole entry, looked up): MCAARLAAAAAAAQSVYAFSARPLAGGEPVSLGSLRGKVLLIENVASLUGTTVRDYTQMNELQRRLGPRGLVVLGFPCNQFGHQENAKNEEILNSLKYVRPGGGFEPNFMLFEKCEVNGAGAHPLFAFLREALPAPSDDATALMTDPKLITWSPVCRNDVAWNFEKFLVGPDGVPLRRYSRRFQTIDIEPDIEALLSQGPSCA
Sequence of Phospholipid hydroperoxide glutathione peroxidase GPX4 (Homo sapiens) (P36969 whole entry, looked up): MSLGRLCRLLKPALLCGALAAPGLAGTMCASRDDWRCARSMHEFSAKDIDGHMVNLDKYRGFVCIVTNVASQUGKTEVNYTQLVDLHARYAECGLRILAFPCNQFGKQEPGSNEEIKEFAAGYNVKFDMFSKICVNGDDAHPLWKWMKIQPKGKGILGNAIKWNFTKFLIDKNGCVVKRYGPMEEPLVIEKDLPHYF
Sequence of Peroxisome proliferator-activated receptor delta (Homo sapiens) (Q03181 whole entry, looked up): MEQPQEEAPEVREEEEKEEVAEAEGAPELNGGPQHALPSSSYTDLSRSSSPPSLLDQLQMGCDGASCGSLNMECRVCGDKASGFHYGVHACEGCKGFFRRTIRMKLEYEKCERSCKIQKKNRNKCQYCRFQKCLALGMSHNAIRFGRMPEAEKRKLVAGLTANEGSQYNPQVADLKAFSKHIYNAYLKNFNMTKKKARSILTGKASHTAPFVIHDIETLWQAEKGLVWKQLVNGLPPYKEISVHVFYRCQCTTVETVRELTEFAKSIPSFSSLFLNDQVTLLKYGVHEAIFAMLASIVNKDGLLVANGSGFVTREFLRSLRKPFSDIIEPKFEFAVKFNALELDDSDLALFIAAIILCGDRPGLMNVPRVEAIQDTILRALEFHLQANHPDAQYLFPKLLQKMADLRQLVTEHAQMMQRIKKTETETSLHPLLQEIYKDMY

CC12C=CC(=O)NC1CCC1C2CCC2(C)C(C(=O)Nc3cc(C(F)(F)F)ccc3C(F)(F)F)CCC12 (configuration not stated)
-8.68%: activity change, negative = inhibition [6]
inactive: Potency [1] | Potency [2] | Potency [3] | Potency [4] | Potency [5]

CC(C)(C)C(=O)OCC(=O)[C@H]1CC[C@H]2[C@@H]3CCC4=CC(=O)CC[C@]4(C)[C@H]3CC[C@]12C
-13%: activity change, negative = inhibition [6]
inactive: Potency [1] | Potency [2] | Potency [3] | Potency [4] | Potency [5]

CCOc1ccc(Cc2cc([C@@]34OC[C@@](CO)(O3)[C@@H](O)[C@H](O)[C@H]4O)ccc2Cl)cc1
inactive: Potency [1] | Potency [2] | Potency [3] | Potency [4] | Potency [5]
-29.2%: activity change, negative = inhibition [6]

CC(=O)[O][Al][O]C(C)=O
-37.2% [at 11.3 µM]: activity change, negative = inhibition [6]
inactive: activity change, negative = inhibition [1] -39.3% [at 11.4 µM] | outcome [2] inactive [at 11.4 µM] | outcome [3] inactive [at 11.4 µM] | activity change, negative = cytotoxicity [4] -2.68% [at 11.4 µM] | outcome [5] inactive [at 11.3 µM]

CO[C@H]1C[C@@H](O[C@@H]2/C(C)=C/C[C@@H]3C[C@@H](C[C@]4(CC[C@H](C)[C@@H](C5CCCCC5)O4)O3)OC(=O)[C@@H]3C=C(C)/C(=N/O)[C@H]4OC/C(=C\C=C\[C@@H]2C)[C@]43O)O[C@@H](C)[C@H]1O
inactive: Potency [1] | Potency [2] | Potency [3] | Potency [4] | Potency [5] | Potency [6]

Cn1nnc(-c2ccc(-c3ccc(N4C[C@@H](CO)OC4=O)cc3F)cn2)n1
inactive: Potency [1] | Potency [2] | Potency [3] | Potency [4] | Potency [5] | Potency [6]

C/C(=C\C(=O)OCCCCCCCCC(=O)O)C[C@@H]1OC[C@H](C[C@@H]2O[C@H]2[C@@H](C)[C@H](C)O)[C@@H](O)[C@H]1O
inactive: Potency [1] | Potency [2] | Potency [3] | Potency [4] | Potency [5]
-28.4%: activity change, negative = inhibition [6]

Cc1cc(-c2ccc(N=Nc3c(S(=O)(=O)O)cc4cc(S(=O)(=O)O)cc(N)c4c3O)c(C)c2)ccc1N=Nc1c(S(=O)(=O)O)cc2cc(S(=O)(=O)O)cc(N)c2c1O
inactive: Potency [1] | Potency [2] | Potency [3] | Potency [4] | Potency [5]
2.81%: activity change, negative = inhibition [6]

C/C=C(/C)C(=O)O[C@H]1C(C)=CC23C(=O)C(C=C(CO)[C@@H](O)[C@]12O)[C@H]1[C@@H](C[C@H]3C)C1(C)C (some centres not stated)
inactive: Potency [1] | Potency [2] | Potency [3] | Potency [4] | Potency [5] | Potency [6]

NC[C@@H]1O[C@H](O[C@H]2[C@@H](O)[C@H](O[C@@H]3[C@@H](O)[C@H](N)C[C@H](N)[C@H]3O[C@H]3O[C@H](CO)[C@@H](O)[C@H](O)[C@H]3N)O[C@@H]2CO)[C@H](N)[C@@H](O)[C@@H]1O
inactive: activity change, negative = inhibition [1] -8.64% [at 0.573 µM] | outcome [2] inactive [at 0.573 µM] | outcome [3] inactive [at 0.573 µM] | activity change, negative = cytotoxicity [4] -20.5% [at 0.573 µM] | activity change, negative = cytotoxicity [5] -2.38% [at 0.702 µM] | outcome [6] inactive [at 0.702 µM]

C[C@]12CCC(=O)C=C1CC[C@@H]1[C@@H]2[C@@H](O)C[C@@]2(C)[C@H]1CC[C@]2(O)C(=O)COP(=O)(O)O
2.63% [at 27.1 µM]: activity change, negative = inhibition [6]
inactive: Potency [1] | Potency [2] | Potency [3] | Potency [4] | Potency [5]

CN=C(NC)NCc1ccccc1
-12.2%: activity change, negative = inhibition [6]
inactive: Potency [1] | Potency [2] | Potency [3] | Potency [4] | Potency [5]

CN(CC(=O)N1CCOCC1)Cc1c(Cl)cccc1NC(=O)c1ccccc1
-38.4%: activity change, negative = inhibition [6]
inactive: Potency [1] | Potency [2] | Potency [3] | Potency [4] | Potency [5]

CC[N+]1(C)C2CC(OC(=O)[C@H](CO)c3ccccc3)CC1[C@@H]1O[C@H]21 (some centres not stated)
-33.5%: activity change, negative = inhibition [6]
inactive: Potency [1] | Potency [2] | Potency [3] | Potency [4] | Potency [5] | Potency [7] | Potency [8]

CN[C@@H]1[C@H](O)[C@H](O[C@@H]2[C@H](O)[C@@H](O[C@H]3O[C@H]([C@@H](C)NC)CC[C@H]3N)[C@@H](N)C[C@H]2N)OC[C@]1(C)O
-8.26% [at 11.3 µM]: activity change, negative = inhibition [6]
inactive: outcome [1] inactive [at 11.4 µM] | activity change, negative = cytotoxicity [2] -2.83% [at 11.4 µM] | outcome [3] inactive [at 11.4 µM] | activity change, negative = cytotoxicity [4] -14.2% [at 11.4 µM] | activity change, negative = cytotoxicity [5] -14.3% [at 11.3 µM]
196%: parasite growth, % of control (lower = inhibition) [11]
98.7%: parasite growth remaining, % of DMSO control (lower = more inhibition) [10]
81.2%: parasite growth, % of DMSO control [9]

Cc1ccc(S(=O)(=O)O)cc1C
-10.6%: activity change, negative = inhibition [6]
inactive: outcome [12] | Potency [1] | Potency [2] | Potency [3] | Potency [4] | Potency [5]

OB1OCc2cc(F)ccc21
40.3%: remaining proliferation (% of control), lower = more inhibition [15]
85.7%: remaining parasite growth % (stronger effect = lower value) [13]
91.5%: activity, percent of control [14]
inactive: Potency [1] | Potency [2] | Potency [3] | Potency [4] | Potency [5]
-25.6%: activity change, negative = inhibition [6]

CCN(C)C(C)C(O)c1ccccc1 (configuration not stated)
inactive: Potency [1] | Potency [2] | Potency [3] | Potency [4] | Potency [5] | Potency [7] | Potency [8]
-6%: activity change, negative = inhibition [6]

COC1(O[C@H]2CC[C@H]3[C@@H]4CC[C@H]5C[C@@H]6S[C@@H]6C[C@]5(C)[C@H]4CC[C@]23C)CCCC1
inactive: Potency [1] | Potency [2] | Potency [3] | Potency [4] | Potency [5] | Potency [6] | Potency [7] | Potency [8]

O=C(O)c1ccccc1C(c1ccc(O)cc1)c1ccc(O)cc1
inactive: outcome [12] | Potency [1] | Potency [2] | Potency [3] | Potency [4] | Potency [5]
-24.4%: activity change, negative = inhibition [6]

CCC[C@@H]1CC(=O)N([C@@H](CC)C(N)=O)C1
-22.5%: activity change, negative = inhibition [6]
inactive: Potency [1] | Potency [2] | Potency [3] | Potency [4] | Potency [5] | Potency [7] | Potency [8]
